The campaign covered roughly 5,500 compounds. About 2,000 (36%) were called active. Roughly 18% stayed inconclusive and do not appear here. Cut-off read from the data, not from the text of the source: active = normalized growth mostly below about 0.91 (no sharp cut-off); inconclusive = no clear call, values can overlap the other calls; inactive = mostly above about 0.92. The list shows a part of the results.
Test: chemical genetic growth profiling, strain panel (AID 1159580);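 note: tested at 20 µM; growth read once vehicle control cultures reached saturation at 30 °C; 1 = growth at the plate median or of vehicle wells; lower values mean less growth of the strain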
Conditions: growth OD
[1] = S. cerevisiae deletion strains, locus YAL013W, strain DEP1, stronger effect = lower value
[2] = S. cerevisiae deletion strains, locus YDL101C, strain DUN1, stronger effect = lower value
[3] = S. cerevisiae deletion strains, locus YDR150W, strain NUM1, stronger effect = lower value
[4] = S. cerevisiae deletion strains, locus YEL061C, strain CIN8, stronger effect = lower value
[5] = S. cerevisiae deletion strains, locus YGR078C, strain PAC10, stronger effect = lower value
[6] = S. cerevisiae deletion strains, locus YHR030C, strain SLT2, stronger effect = lower value
[7] = S. cerevisiae deletion strains, locus YHR087W, strain rtc3, stronger effect = lower value
[8] = S. cerevisiae deletion strains, locus YJR043C, strain POL32, stronger effect = lower value
[9] = S. cerevisiae deletion strains, locus YJR075W, strain HOC1, stronger effect = lower value
[10] = S. cerevisiae deletion strains, locus YLR039C, strain RIC1, stronger effect = lower value
[11] = S. cerevisiae deletion strains, locus YLR058C, strain SHM2 (second series), stronger effect = lower value
[12] = S. cerevisiae deletion strains, locus YLR085C, strain ARP6, stronger effect = lower value
[13] = S. cerevisiae deletion strains, locus YLR262C, strain YPT6, stronger effect = lower value
[14] = S. cerevisiae deletion strains, locus YML094W, strain GIM5, stronger effect = lower value
[15] = S. cerevisiae deletion strains, locus YMR219W, strain ESC1, stronger effect = lower value
[16] = S. cerevisiae deletion strains, locus YMR263W, strain SAP30, stronger effect = lower value
[17] = S. cerevisiae deletion strains, locus YNL153C, strain GIM3, stronger effect = lower value
[18] = S. cerevisiae deletion strains, locus YNL298W, strain CLA4 (second series), stronger effect = lower value
[19] = S. cerevisiae deletion strains, locus YNL322C, strain KRE1, stronger effect = lower value
[20] = S. cerevisiae deletion strains, locus YNR030W, strain Alg12, stronger effect = lower value
[21] = S. cerevisiae deletion strains, locus YPL055C, strain LGE1, stronger effect = lower value
[22] = S. cerevisiae deletion strains, locus YPL241C, strain CIN2, stronger effect = lower value
[23] = S. cerevisiae deletion strains, locus YPR135W, strain CTF4, stronger effect = lower value
[24] = S. cerevisiae strains, strain wild type, stronger effect = lower value

Measured: normalized growth

O=C1NN(c2ccccc2)C(=S)Nc2ccccc21
inactive: [1] 1 | S. cerevisiae deletion strains, locus YBR229C, strain ROT2, stronger effect = lower value 1.01 | [2] 0.988 | [3] 0.994 | [4] 1.01 | [5] 0.986 | [6] 0.986 | [7] 1 | S. cerevisiae deletion strains, locus YJL187C, strain SWE1, stronger effect = lower value 0.988 | [8] 0.997 | [9] 0.994 | [10] 0.994 | [11] 1 | [12] 0.984 | [13] 0.999 | [14] 0.987 | [15] 0.999 | [16] 0.996 | S. cerevisiae deletion strains, locus YMR307W, strain GAS1, stronger effect = lower value 0.965 | [17] 0.978 | [18] 1.01 | [19] 1.01 | [20] 1 | [21] 1.02 | [22] 0.98 | [23] 0.979 | [24] 1.01

S=C1NC2(CCCCC2)NN1c1ccccc1
active: [1] 0.869 | S. cerevisiae deletion strains, locus YCL061C, strain MRC1, stronger effect = lower value 0.892 | [4] 0.14 | [5] 0.761 | [6] 0.1 | S. cerevisiae deletion strains, locus YKL190W, strain CNB1, stronger effect = lower value 0.0617 | [10] 0.116 | [12] 0.0768 | [13] 0.114 | [14] 0.0764 | [16] 0.895 | [17] 0.884 | [18] 0.0996 | [20] 0.0942 | S. cerevisiae deletion strains, locus YOL006C, strain TOP1, stronger effect = lower value 0.088 | [21] 0.759 | [22] 0.0946 | [23] 0.223 | [24] 0.0726
inactive: [2] 0.92 | [3] 0.836 | [7] 0.987 | [8] 0.94 | [9] 0.908 | [11] 0.98 | [15] 0.956 | [19] 0.988
